{"source": "PubChem BioAssay"}
{"target": "NADPH oxidase 5 (Homo sapiens) (UniProt Q96PH1)", "sequence (Q96PH1 whole entry, looked up)": "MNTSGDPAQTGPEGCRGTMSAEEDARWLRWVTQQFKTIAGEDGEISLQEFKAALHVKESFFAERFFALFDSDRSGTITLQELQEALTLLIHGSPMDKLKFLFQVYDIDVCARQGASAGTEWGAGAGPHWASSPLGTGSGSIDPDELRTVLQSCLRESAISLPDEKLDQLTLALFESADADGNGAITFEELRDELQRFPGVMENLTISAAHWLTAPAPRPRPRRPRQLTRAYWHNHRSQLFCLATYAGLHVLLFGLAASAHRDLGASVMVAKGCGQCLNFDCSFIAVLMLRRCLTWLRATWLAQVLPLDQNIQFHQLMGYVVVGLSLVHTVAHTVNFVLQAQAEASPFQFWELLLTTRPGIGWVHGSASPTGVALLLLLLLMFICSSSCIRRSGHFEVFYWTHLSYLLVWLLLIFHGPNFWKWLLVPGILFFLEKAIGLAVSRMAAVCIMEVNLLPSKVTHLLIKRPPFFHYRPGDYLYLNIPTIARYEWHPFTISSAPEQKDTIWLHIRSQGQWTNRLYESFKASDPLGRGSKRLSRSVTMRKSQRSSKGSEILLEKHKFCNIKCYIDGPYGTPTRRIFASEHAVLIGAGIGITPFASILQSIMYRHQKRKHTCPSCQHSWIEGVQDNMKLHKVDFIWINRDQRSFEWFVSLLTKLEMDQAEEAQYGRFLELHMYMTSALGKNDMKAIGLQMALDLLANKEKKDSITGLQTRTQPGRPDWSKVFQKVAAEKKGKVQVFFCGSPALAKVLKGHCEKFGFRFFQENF", "experiment": "NOX5-dependent H2O2 signal modulators, primary screen, NOX inhibitor project, cell-based, HEK293-NOX5, Amplex Red fluorescence (AID 1161)", "details": "HEK293-NOX5, ionomycin, 45 min, higher = more signal"}
{"smiles": "[N-]=[N+]=NCc1ccccc1[C@@H]1OC(c2ccc(OCCCO)cc2)=N[C@]1(CCS(=O)(=O)c1ccccc1)C(=O)O", "z-score": 2.11}
{"smiles": "CC1CC/C=C\\[C@H]2OC34C=CCN(c5ccc(Cl)cc5)C(=O)[C@H]3N(C(C)CO)C(=O)[C@]4(C)C2C(=O)O1", "note": "(stereo not given in full)", "z-score": 1.17}
{"smiles": "C=CC[C@]1(C(=O)N2CCCCC2)N=C(c2ccc(OCCCO)cc2)O[C@H]1c1ccccc1CN=[N+]=[N-]", "z-score": -1.46}
{"smiles": "COc1ccc([Si](C)(C)[C@H]2[C@H](CC(=O)N3CCC[C@H]3CO)O[C@@]3(C(=O)N(Cc4ccc(N5CCOC5=O)cc4)c4ccccc43)[C@@H]2C)cc1", "z-score": 3.78}
{"smiles": "Cc1cc(C)c(C(O)C2C=CC3C(=O)N(c4ccccc4)C(=O)C3N2Nc2ccccc2F)c(C)c1", "note": "(stereo not given)", "z-score": -0.344}
{"smiles": "CC[C@@H]1O[Si](C(C)C)(C(C)C)c2c1cc(-c1cc(C)c(OC)c(C)c1)nc2-c1ccc(Oc2ccccc2)cc1", "z-score": -2.04}
{"smiles": "O[C@@H](Cc1ccccc1)[C@@H](/C=C/C1CC1)N(CC#Cc1ccccc1)Cc1ccccc1Br", "z-score": -0.586}
{"smiles": "COC(=O)C/C=C/C[C@]1(O)C(=O)N(C)c2ccccc21", "z-score": 0.882}
{"smiles": "C=CC[C@@]1(C(=O)NCCCOC)N=C(c2ccc(OCCCO)cc2)O[C@@H]1c1ccccc1N=[N+]=[N-]", "z-score": -1.64}
{"smiles": "COC(=O)[C@@H]1N=C(c2ccc(OCCCO)cc2)O[C@@H]1C", "z-score": -0.647}
{"smiles": "CCCC=C(CCC)[C@@H](NC(=O)c1cccs1)c1ccc(C(=O)OC)cc1", "z-score": 2.06}
{"smiles": "COc1cc(NN2C(C(O)c3cc(OC)c(OC)c(OC)c3)C=CC3C(=O)N(C)C(=O)C32)cc(OC)c1OC", "note": "(stereo not given)", "z-score": -2.51}
{"smiles": "COc1cc(OC)c(C(O)C2C=CC3C(=O)N(Cc4ccccc4)C(=O)C3N2n2cnnc2)cc1Br", "note": "(stereo not given)", "z-score": -3.53}
{"smiles": "C=CCC(OC(C)=O)[C@@H]1[C@@H](N(Cc2cc3ccccc3o2)C(=O)Cc2ccc(F)cc2)c2cc(OCCCO)ccc2N1C(=O)Cc1ccc2ccccc2c1", "note": "(stereo not given in full)", "z-score": 1.86}
{"smiles": "COc1ccc(CCNC(=O)[C@@H]2c3ccccc3C(=O)N(C3CCCCC3)[C@H]2c2ccc(CO)cc2)cc1", "z-score": -2.31}
{"smiles": "C[N+](C)(C)CCCC[C@@H]1NC(=O)[C@@H]2C[C@H](C(=O)NCCCCCCN)[C@H](c3cccc(OCCO)c3)N2C1=O", "z-score": 0.559}
{"smiles": "O=C1C2C=CC(C(O)C3CC=CCC3)N(Nc3ccccc3)C2C(=O)N1c1ccccc1", "note": "(stereo not given)", "z-score": -6.07}
{"smiles": "O=C1C2C=CC(C(O)c3ccco3)N(Nc3ccccc3F)C2C(=O)N1c1ccccc1", "note": "(stereo not given)", "z-score": -1.64}
{"smiles": "COC(=O)c1c(CC[C@@H](CO)NC(=O)N2CCC[C@H]2Cn2cc(C3(O)CCCCC3)nn2)oc(C(C)=O)c1C(=O)OC", "z-score": -1.37}
{"smiles": "C=C(/C(=C/C[C@H](OC(=O)c1ccncc1)c1ccc(CO)o1)c1cnc2ccccc2c1)C(C)C", "z-score": -0.415}
{"smiles": "COCC(=C=CC[C@H](O)c1ccccc1OCCO)C[C@H](O)c1ccccn1", "z-score": -0.926}
{"smiles": "CC(C)c1ccc(NN2C(C(O)c3ccc(F)cc3)C=CC3C(=O)N(c4ccccc4)C(=O)C32)cc1", "note": "(stereo not given)", "z-score": -2.6}
{"smiles": "CO[C@H]1O[C@H](CO)[C@@H](OC(=O)Nc2ccc3c(c2)OCO3)[C@H](OC(=O)Nc2ccc3c(c2)OCO3)[C@@H]1OC(=O)Nc1ccc2c(c1)OCO2", "z-score": -1.57}
{"smiles": "CCCNC(=O)[C@@H]1c2ccccc2C(=O)N(Cc2ccc(OC(F)(F)F)cc2)[C@H]1c1ccc(CO)cc1", "z-score": 1.75}
{"smiles": "CCOC(=O)C[C@H]1[C@H](OC(=O)c2cc3ccccc3oc2=O)[C@@H](NC(=O)c2ccccc2)c2cc(OCCCO)ccc2N1C(=O)c1ccccc1", "z-score": -0.713}
{"smiles": "CCCNC(=O)[C@@]1(C)c2ccccc2C(=O)N(c2ccc(C)cn2)[C@H]1c1ccc(CO)cc1", "z-score": 0.238}
{"smiles": "CC(C)C(O)C1C=CC2C(=O)N(c3ccccc3)C(=O)C2N1Nc1ccccc1", "note": "(stereo not given)", "z-score": -6.43}
{"smiles": "CCCCC(CC)C(O)C1C=CC2C(=O)N(c3ccccc3)C(=O)C2N1Nc1ccc(C#N)cc1", "note": "(stereo not given)", "z-score": -1.91}
{"smiles": "COc1ccc(CCNC(=O)[C@@]2(Cc3ccccc3I)c3ccccc3C(=O)N(C3CCCCC3)[C@H]2c2ccc(CO)cc2)cc1", "z-score": -2.19}
{"smiles": "[N-]=[N+]=Nc1ccccc1C[C@@]1(C(N)=O)N=C(c2ccc(OCCCO)cc2)O[C@@H]1c1ccccc1N=[N+]=[N-]", "z-score": -1.55}
{"smiles": "C=CCN1C(=O)[C@]2(CCS(=O)(=O)c3ccccc3)N=C(c3ccc(OCCCO)cc3)O[C@@H]2c2ccccc21", "z-score": 1.28}
{"smiles": "NC(=O)NCC#Cc1ccc2c(c1)[C@]1(C(=O)N2)[C@H](c2ccccc2OCCO)N2[C@H](c3ccccc3)[C@H](c3ccccc3)OC(=O)[C@H]2[C@@H]1C(=O)O", "z-score": -0.123}
{"smiles": "NCCCCCNC(=O)[C@H]1C[C@H]2C(=O)N3CCC[C@H]3C(=O)N2[C@H]1c1cccc(OCCO)c1", "z-score": 2.48}
{"smiles": "COc1ccc([Si](C)(C)[C@@H]2[C@@H](CCO)O[C@]3(C(=O)N(Cc4cccc(NC(=O)[C@H](C)O)c4)c4ccccc43)[C@H]2C)cc1", "z-score": -0.256}
{"smiles": "CCCCN1CC=CC23O[C@@H]4/C=C\\CCCOC(=O)C4[C@H]2C(=O)N(CCO)[C@@H]3C1=O", "note": "(stereo not given in full)", "z-score": 1.5}
